Calls of active or inactive are those of the source. The calls were made as follows: active = hit-call score of the fitted dose curve at least 0.9, where 1 is the maximum; inactive = score below 0.9.
Legend:
[1] = read-out: TIMP metallopeptidase inhibitor 2 (TIMP2), TIMP2 (gene 7077); assay: BSK_KF3CT_TIMP2: BioMAP Diversity Plus: KF3CT Assay for TIMP metallopeptidase inhibitor 2 (TIMP2) Biomarker Activity (AID 2283071); settings: primary human keratinocytes with fibroblasts; actives raise or lower the signal
Procedure, shortened: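 Human primary keratinocyte/foreskin fibroblast co-culture dosed with chemical and sampled at 24 h. TIMP-2 levels quantified by ELISA; bidirectional fitting against DMSO negative control as baseline.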

[2] = read-out: Transforming growth factor beta 1 (TGFb1), TGFB1 (gene 7040); assay: BSK_KF3CT_TGFb1: BioMAP Diversity Plus: KF3CT Assay for Transforming growth factor beta 1 (TGFb1) Biomarker Activity (AID 2283072); settings: primary human keratinocytes with fibroblasts; actives raise or lower the signal
Procedure, shortened: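 Human keratinocyte plus foreskin fibroblast primary co-culture, dosed with chemical for 24 h. TGF-b1 quantified by ELISA. Activity fitted bidirectionally against DMSO negative control as baseline.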

[3] = read-out: C-C motif chemokine 2 (Homo sapiens) (UniProt P13500); assay: BSK_KF3CT_MCP1: BioMAP Diversity Plus: KF3CT Assay for Monocyte Chemoattractant Protein 1 (MCP1/CCL2) Biomarker Activity (AID 2283073); settings: primary human keratinocytes with fibroblasts; actives raise or lower the signal
Procedure, shortened: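 Human keratinocyte–foreskin fibroblast co-culture; MCP-1 measured by ELISA 24 h after dosing. Bidirectional fit vs DMSO; cytotoxicity tracked by SRB total protein in parallel cultures.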

[4] = read-out: Matrix Metallopeptidase 9 (MMP9), MMP9 (gene 4318); assay: BSK_KF3CT_MMP9: BioMAP Diversity Plus: KF3CT Assay for Matrix Metallopeptidase 9 (MMP9) Biomarker Activity (AID 2283074); settings: primary human keratinocytes with fibroblasts; actives raise or lower the signal;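 as to AC50: MMP9 protein level quantified by ELISA in the co-culture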
Procedure, shortened: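 Keratinocyte plus foreskin fibroblast human primary skin co-culture was dosed with chemical and MMP-9 was quantified by ELISA 24 h later. Bidirectional curve fitting used DMSO as negative control and activity baseline.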

[5] = read-out: urokinase plasminogen activator (uPA), PLAU (gene 5328); assay: BSK_KF3CT_uPA: BioMAP Diversity Plus: KF3CT Assay for urokinase plasminogen activator (uPA) Biomarker Activity (AID 2283075); settings: primary human keratinocytes with fibroblasts; actives raise or lower the signal
Procedure, shortened: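 Human keratinocyte plus foreskin fibroblast primary co-culture exposed to chemical for 24 h. uPA levels were quantified by ELISA, and activity was fitted bidirectionally against a DMSO negative-control baseline.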

CD40, CD40 (gene 958) [6] = assay: BSK_LPS_CD40: BioMAP Diversity Plus: LPS Assay for CD40 Biomarker Activity (AID 2283076); settings: primary human HUVEC with PBMC; actives raise or lower the signal
Procedure, shortened: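 HUVEC plus PBMC co-culture stimulated with LPS; CD40 quantified by ELISA 24 h after compound dosing. Fitting was bidirectional relative to DMSO. SRB staining of parallel cultures flagged overt cytotoxicity.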

[7] = read-out: E-selectin (Homo sapiens) (UniProt P16581); assay: BSK_LPS_Eselectin: BioMAP Diversity Plus: LPS Assay for Eselectin Biomarker Activity (AID 2283077); settings: primary human HUVEC with PBMC; actives raise or lower the signal
Procedure, shortened: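 Human umbilical vein endothelial cells co-cultured with PBMC under LPS stimulation; cell-surface E-selectin measured by ELISA 24 h after dosing. Change in either direction versus DMSO, with SRB total-protein staining in parallel cultures for cytotoxicity.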

[8] = read-out: Interleukin-8 (IL8), CXCL8 (gene 3576); assay: BSK_LPS_IL8: BioMAP Diversity Plus: LPS Assay for Interleukin-8 (IL8) Biomarker Activity (AID 2283078); settings: primary human HUVEC with PBMC; actives raise or lower the signal
Procedure, shortened: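 Human umbilical vein endothelial cells co-cultured with PBMC, LPS-stimulated, exposed to compound for 24 h. IL-8 quantified by ELISA; fitted in both directions against DMSO, with SRB total-protein staining of parallel cultures for cytotoxicity.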

[9] = read-out: Interleukin-1 alpha (IL1a), IL1A (gene 3552); assay: BSK_LPS_IL1a: BioMAP Diversity Plus: LPS Assay for Interleukin-1 alpha (IL1a) Biomarker Activity (AID 2283080); settings: primary human HUVEC with PBMC; actives raise or lower the signal
Procedure, shortened: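 Human umbilical vein endothelial cells co-cultured with PBMC and stimulated with LPS; IL-1a measured by ELISA 24 h after dosing. Bidirectional fitting against DMSO; cytotoxicity checked by SRB staining in parallel cultures.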

[10] = read-out: Monocyte Chemoattractant Protein-1 (MCP1), CCL2 (gene 6347); assay: BSK_LPS_MCP1: BioMAP Diversity Plus: LPS Assay for Monocyte Chemoattractant Protein-1 (MCP1) Biomarker Activity (AID 2283081); settings: primary human HUVEC with PBMC; actives raise or lower the signal;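 as to AC50: secreted MCP-1 protein quantified by ELISA in culture supernatant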
Procedure, shortened: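 Human umbilical vein endothelial cells co-cultured with PBMC, LPS-stimulated; secreted MCP-1 measured by ELISA 24 h after compound addition. Bidirectional curve fitting against DMSO baseline; SRB total-protein staining in parallel cultures for cytotoxicity.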

[11] = BSK_LPS_PGE2: BioMAP Diversity Plus: LPS Assay for Prostaglandin E2 (PGE2) Biomarker Activity (AID 2283082); settings: primary human HUVEC with PBMC; actives raise or lower the signal
Procedure, shortened: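 HUVEC plus PBMC co-culture stimulated with LPS; secreted PGE2 quantified by ELISA 24 h after chemical dosing. Activity fitted bidirectionally against DMSO as negative control and baseline; parallel SRB total-protein staining served as cytotoxicity check.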

[12] = read-out: Macrophage colony-stimulating factor (MCSF), CSF1 (gene 1435); assay: BSK_LPS_MCSF: BioMAP Diversity Plus: LPS Assay for Macrophage colony-stimulating factor (MCSF) Biomarker Activity (AID 2283083); settings: primary human HUVEC with PBMC; actives raise or lower the signal
Procedure, shortened: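 HUVEC–PBMC co-culture, M-CSF measured by ELISA 24 h after chemical dosing. Fitted in both directions relative to DMSO as negative control; overt cytotoxicity assessed by SRB total-protein staining in parallel cultures.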

[13] = read-out: Tissue Factor, F3 (gene 2152); assay: BSK_LPS_TissueFactor: BioMAP Diversity Plus: LPS Assay for Tissue Factor Biomarker Activity (AID 2283084); settings: primary human HUVEC with PBMC; actives raise or lower the signal
Procedure, shortened: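 Human umbilical vein endothelial cells co-cultured with PBMC were dosed with compound. Cell-surface CD142 was measured by ELISA 24 h later. Activity was fitted bidirectionally against DMSO, with SRB total-protein staining in parallel cultures for cytotoxicity.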

[14] = read-out: Vascular cell adhesion molecule 1 (VCAM1), VCAM1 (gene 7412); assay: BSK_LPS_VCAM1: BioMAP Diversity Plus: LPS Assay for Vascular cell adhesion molecule 1 (VCAM1) Biomarker Activity (AID 2283086); settings: primary human HUVEC with PBMC; actives raise or lower the signal
Procedure, shortened: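 Human umbilical vein endothelial cells co-cultured with peripheral blood mononuclear cells under LPS stimulation were exposed to test chemical for 24 h. VCAM-1 levels were then measured by ELISA, with bidirectional curve fitting relative to DMSO as negative control and baseline.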

CD38, CD38 (gene 952) = assay: BSK_SAg_CD38: BioMAP Diversity Plus: SAg Assay for CD38 Biomarker Activity (AID 2283087); settings: primary human HUVEC with PBMC; actives raise or lower the signal
Procedure, shortened: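 Fluorescence ELISA of cell-surface CD38 served as the read-out, with either increase or decrease fitted against DMSO controls. Cells were a human umbilical vein endothelium plus PBMC co-culture under SEB/TSST-1 stimulation, measured 24 h after dosing.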

CD40, CD40 (gene 958) [15] = assay: BSK_SAg_CD40: BioMAP Diversity Plus: SAg Assay for CD40 Biomarker Activity (AID 2283088); settings: primary human HUVEC with PBMC; actives raise or lower the signal
Procedure, shortened: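 HUVEC plus PBMC co-culture, superantigen-activated, with CD40 read by ELISA 24 h after dosing. Curves fitted in both directions against DMSO. Overt cytotoxicity checked by parallel SRB total-protein staining.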

CD69, CD69 (gene 969) = assay: BSK_SAg_CD69: BioMAP Diversity Plus: SAg Assay for CD69 Biomarker Activity (AID 2283089); settings: primary human HUVEC with PBMC; actives raise or lower the signal;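 as to AC50: cell surface CD69 protein quantified by ELISA with fluorescence detection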
Procedure, shortened: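 HUVEC co-cultured with PBMC were dosed with chemical, and CD69 was measured by ELISA with fluorescence read-out 24 h later. Bidirectional curve fitting used DMSO as negative control and activity baseline.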

[16] = read-out: Monocyte Chemoattractant Protein-1 (MCP1), CCL2 (gene 6347); assay: BSK_SAg_MCP1: BioMAP Diversity Plus: SAg Assay for Monocyte Chemoattractant Protein-1 (MCP1) Biomarker Activity (AID 2283090); settings: primary human HUVEC with PBMC; actives raise or lower the signal
Procedure, shortened: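 MCP-1 levels in the endothelial–PBMC SAg co-culture were quantified by ELISA at 24 h post-dosing; both increases and decreases versus DMSO scored. Cytotoxicity monitored by SRB total protein in parallel cultures.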

[17] = BSK_LPS_SRB: Viability Assessment in the BioMAP Diversity Plus: LPS Assay (AID 2283079); settings: primary human HUVEC with PBMC;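 also: total protein by sulforhodamine B absorbance as a cytotoxicity measure; measured one day after compound addition; fitted in both directions against DMSO so loss or gain of signal counts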
Procedure, shortened: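 Co-culture of human umbilical vein endothelial cells and PBMC, read 24 h after dosing. Total protein by 0.1% SRB staining after 10% TCA fixation, absorbance at 560 nm; bidirectional fit against DMSO.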

[18] = read-out: Tumor necrosis factor (Homo sapiens) (UniProt P01375); assay: BSK_LPS_TNFa: BioMAP Diversity Plus: LPS Assay for Tumour Necrosis Factor alpha (TNFa) Biomarker Activity (AID 2283085); settings: primary human HUVEC with PBMC; actives raise or lower the signal
Procedure, shortened: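 Human umbilical vein endothelial cells co-cultured with PBMC were exposed to test chemical and TNFa measured by ELISA 24 h after dosing. Bidirectional curve fitting was done relative to DMSO as negative control and baseline.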

Sequence of E-selectin (Homo sapiens) (P16581 whole entry, looked up): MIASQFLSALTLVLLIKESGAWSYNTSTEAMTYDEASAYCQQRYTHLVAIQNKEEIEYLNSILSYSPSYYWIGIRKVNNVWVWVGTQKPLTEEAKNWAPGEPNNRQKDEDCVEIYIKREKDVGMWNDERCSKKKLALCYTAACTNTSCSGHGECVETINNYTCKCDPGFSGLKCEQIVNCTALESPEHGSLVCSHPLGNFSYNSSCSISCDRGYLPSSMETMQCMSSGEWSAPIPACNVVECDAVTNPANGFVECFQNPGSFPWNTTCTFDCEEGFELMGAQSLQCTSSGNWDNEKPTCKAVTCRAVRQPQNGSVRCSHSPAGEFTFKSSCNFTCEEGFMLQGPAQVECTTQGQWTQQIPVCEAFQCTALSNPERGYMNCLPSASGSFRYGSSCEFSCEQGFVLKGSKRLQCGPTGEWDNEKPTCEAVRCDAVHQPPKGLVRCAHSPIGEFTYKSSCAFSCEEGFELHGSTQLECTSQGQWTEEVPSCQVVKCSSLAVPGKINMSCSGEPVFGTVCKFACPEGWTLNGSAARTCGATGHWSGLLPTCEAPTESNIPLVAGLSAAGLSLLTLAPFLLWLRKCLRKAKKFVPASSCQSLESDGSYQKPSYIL
Sequence of Tumor necrosis factor (Homo sapiens) (P01375 whole entry, looked up): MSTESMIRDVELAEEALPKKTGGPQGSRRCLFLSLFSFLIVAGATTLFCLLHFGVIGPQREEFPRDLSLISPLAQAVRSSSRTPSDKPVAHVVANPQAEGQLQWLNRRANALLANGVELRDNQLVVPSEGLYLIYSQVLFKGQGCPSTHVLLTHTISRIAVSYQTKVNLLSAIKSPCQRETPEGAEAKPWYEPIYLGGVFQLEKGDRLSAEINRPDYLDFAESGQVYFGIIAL

For `Cc1ccccc1N`, the outcome [1] was “inactive”, the outcome [2] was “inactive” and the outcome [3] was “inactive”. For the same molecule, the outcome [4] was “inactive”, the outcome [5] was “inactive” and the outcome (CD40, CD40 (gene 958) [6]) was “inactive”. For the same molecule, the outcome [7] was “inactive”, the outcome [8] was “inactive” and the outcome [9] was “inactive”. For the same molecule, the outcome [10] was “inactive”, the outcome [11] was “inactive” and the outcome [12] was “inactive”. The outcome [13] was “inactive”, the outcome [14] was “inactive” and the outcome (CD38, CD38 (gene 952)) was “inactive”. For the same molecule, the outcome (CD40, CD40 (gene 958) [15]) was “inactive”, the outcome (CD69, CD69 (gene 969)) was “inactive” and the outcome [16] was “inactive”.
In the case of `CCC(C)(C)c1ccc(O)c(C(C)(C)CC)c1`, the AC50 [1] is reported as 9.47 µM (active), the AC50 [2] is reported as 8.12 µM (active) and the AC50 [3] is reported as 10.6 µM (active). For the same molecule, the AC50 [4] was 10.3 µM (active), the AC50 [5] was 7.77 µM (active) and the AC50 (CD40, CD40 (gene 958) [6]) was 13.6 µM (active). For the same molecule, the AC50 [7] was 27 µM (active), the AC50 [8] was 28.1 µM (active) and the AC50 [17] was 15 µM (active). The AC50 [9] was 14.3 µM (active), the AC50 [10] was 25.1 µM (active) and the outcome [11] was “inactive”. For the same molecule, the AC50 [12] was 18.4 µM (active), the AC50 [13] was 15.9 µM (active) and the AC50 [18] was 13.1 µM (active). For the same molecule, the AC50 [14] was 25 µM (active), the AC50 (CD38, CD38 (gene 952)) was 14.9 µM (active) and the AC50 (CD40, CD40 (gene 958) [15]) was 13 µM (active). The AC50 (CD69, CD69 (gene 969)) was 13.7 µM (active).
For `Cn1sc(Cl)cc1=O`, the outcome [1] was “inactive”, the outcome [2] was “inactive” and the outcome [3] was “inactive”. For the same molecule, the outcome [4] was “inactive”, the outcome [5] was “inactive” and the AC50 (CD40, CD40 (gene 958) [6]) was 26 µM (active). For the same molecule, the AC50 [7] was 35.4 µM (active), the outcome [8] was “inactive” and the outcome [17] was “inactive”. For the same molecule, the AC50 [10] was 35.2 µM (active), the outcome [11] was “inactive” and the AC50 [12] was 29.5 µM (active). For the same molecule, the outcome [13] was “inactive”, the AC50 [18] was 31.2 µM (active) and the AC50 [14] was 29.3 µM (active). The AC50 (CD38, CD38 (gene 952)) was 31.3 µM (active), the AC50 (CD40, CD40 (gene 958) [15]) was 26.4 µM (active) and the AC50 (CD69, CD69 (gene 969)) was 26.4 µM (active). The AC50 [16] was 30.7 µM (active).

Reference: PubChem BioAssay (EPA / NIEHS)
